According to PubChem BioAssay (Tox21):
Results filed as inconclusive are left out. The source made the active and inactive calls. Unless noted, calls come from the whole dose curve; as a rule, active = well fitted curve in the direction sought with a large enough effect in the repeat runs; inconclusive = weak or mixed curves; inactive = no such curve, though single readings can be large; an effect the other way counts as inactive or inconclusive.

Experiments:
[1] = qHTS assay to identify small molecule agonists of the sonic hedgehog signaling (Shh) pathway (AID 1259368; calls by dose curve;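 note: NIH/3T3-derived 3T3Gli1-Luc cells carrying a stable Gli1-driven firefly luciferase reporter; series mostly up to about 92 µM; nearly all actives have a fitted effect of over 15% in size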)
Method in brief: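 Luminescent signal was taken as a measure of Gli1-controlled luciferase expression in stably transfected NIH/3T3-derived cells that had been treated for 24 hr with compounds delivered in DMSO.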

[2] = target: Estrogen receptor beta (Homo sapiens) (UniProt Q92731); test: qHTS assay to identify small molecule agonists of the estrogen receptor beta (ER-beta) signaling pathway (AID 1259377; active = well fitted activation curve with a large enough effect in the signal ratio in the repeat runs, not every such curve was filed as active; the % refers to the signal ratio)
Method in brief: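 In HEK293T cells bearing a UAS-beta-lactamase reporter under ER-beta control, DMSO-delivered compounds were incubated for 16 hr at 37C. Activity was detected as fluorescence 2 hours after LiveBLAzer B/G FRET substrate addition.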

[3] = qHTS assay to identify small molecule agonists of the androgen receptor (AR) signaling pathway in the presence of an antagonist - cell viability counter screen (AID 1259379);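 note: MDA-kb2 human breast cancer cells carrying an MMTV luciferase reporter; series mostly up to about 92 µM; nearly all actives have a fitted effect of over 25% in size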
Method in brief: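 In MDA-kb2 cells (human breast carcinoma, MMTV-luciferase), compounds at 15 concentrations plus 3.0uM nilutamide; 16 hr, 37C, 0% CO2; CellTiter-Fluor fluorescence read for viability.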

[4] = qHTS assay to identify small molecule antagonists of the estrogen receptor beta (ER-beta) signaling pathway - cell viability counter screen (AID 1259382); note: series mostly up to about 92 µM; nearly all actives have a fitted effect of over 55% in size
Method in brief: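 Tox21 10K library tested in qHTS format on ER-beta-bla HEK293T cells stimulated with 1nM E2; 16 hr treatment at 37C. Same-well CellTiter-Glo luminescence served as the cell viability measure.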

[5] = qHTS assay to identify small molecule agonists or antagonists of the thyroid stimulating hormone receptor (TSHR) signaling pathway - wild type cell line counter screen (AID 1259384; calls by dose curve)
Method in brief: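 Wild-type Hek293 cells, 800/well, 18 h at 37C, then compound with Ro20-1724 for 30 min RT. cAMP by HTRF (cAMP-d2/anti-cAMP cryptate), 1 h RT, fluorescence read. 15 concentrations, triplicates.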

[6] = target: Thyrotropin receptor (Homo sapiens) (UniProt P16473); test: qHTS assay to identify small molecule antagonists of the thyroid stimulating hormone receptor (TSHR) signaling pathway (AID 1259385; calls by dose curve; note: nearly all actives have a fitted effect of over 20% in size)
Method in brief: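 TSHR-HEK293 cells (800/well) plated 18 h, then compounds with Ro20-1724 and TSH at 1.5 ng/mL final, 30 min at room temperature. cAMP quantified by HTRF (cAMP-d2/anti-cAMP-cryptate, 1 h); 15 concentrations in triplicate.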

[7] = target: Progesterone receptor (Homo sapiens) (UniProt P06401); test: qHTS assay to identify small molecule agonists of the progesterone receptor (PR) signaling pathway (AID 1346784; calls by dose curve; note: nearly all actives have a fitted effect of over 30% in size; note: potency is the fitted concentration of half-maximal effect)
Method in brief: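 Using charcoal-stripped serum (2%) to limit endogenous steroids, PR-UAS-bla HEK 293T cells received compounds for 16 hr at 37C after 6 hr plating; beta-lactamase FRET fluorescence was recorded following 2 hr substrate loading at room temperature.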

[8] = qHTS assay to identify small molecule antagonists of the progesterone receptor (PR) signaling pathway - cell viability counter screen (AID 1346798); note: series mostly up to about 92 µM; nearly all actives have a fitted effect of over 50% in size
Method in brief: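 ATP content as viability readout: CellTiter-Glo luminescence, 30 min room temperature, in PR-UAS-bla HEK293T cells after 16 hr compound/R5020 treatment at 37C and 5% CO2.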

[9] = qHTS assay to identify small molecule agonists of the progesterone receptor (PR) signaling pathway - cell viability counter screen (AID 1346799; calls by dose curve; note: nearly all actives have a fitted effect of over 45% in size)
Method in brief: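 Cytotoxicity in PR-bla HEK293T cells: 16 h compound, 37C; CellTiter-Glo added post-FRET read; luminescence after 30 min RT.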

[10] = qHTS assay to identify small molecule antagonists of the TGF-beta/Smad signaling pathway - cell viability counter screen (AID 1346824); note: nearly all actives have a fitted effect of over 50% in size
Method in brief: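 SBE-bla HEK 293T cells, incubated overnight, then compound plus 0.25 ng/mL TGF-beta1 (stock added) for 5 hr at 37 C. Viability was read in the same wells by CellTiter-Glo luminescence after 30 min at room temperature.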

[11] = qHTS assay to identify small molecule agonists of the TGF-beta/Smad signaling pathway - cell viability counter screen (AID 1346829); note: top concentration of the series differs between compounds; nearly all actives have a fitted effect of over 45% in size
Method in brief: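 CellTiter-Glo luminescence readout; SBE-bla HEK 293T cells, overnight plating, compound 5 hr at 37 C/5% CO2, then bla substrate 2 hr RT, then CellTiter-Glo 30 min RT.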

[12] = qHTS assay to identify small molecule agonists of the TGF-beta/Smad signaling pathway (AID 1346859; active = well fitted activation curve with a large enough effect in the signal ratio in the repeat runs, not every such curve was filed as active; the % refers to the signal ratio; note: series mostly up to about 77 µM)
Method in brief: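 Stable Smad binding element-beta-lactamase HEK 293T cells; 5 hr compound exposure at 37 C under 5% CO2; 2 hr room-temperature substrate step; fluorescence excited at 405 nm, collected at 460 nm and 530 nm.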

[13] = qHTS assay to identify small molecule agonists of the estrogen receptor beta (ER-beta) signaling pathway - cell viability counter screen (AID 1259380); note: nearly all actives have a fitted effect of over 30% in size; note: potency is the fitted concentration of half-maximal effect
Method in brief: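 Viability of ER-beta-UAS-bla HEK293T cells was determined by CellTiter-Glo luminescence following 16 hr treatment with test compounds at 37C.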

[14] = target: Estrogen receptor (Homo sapiens) (UniProt P03372); test: qHTS assay to identify small molecule agonists of the estrogen receptor alpha (ER-alpha) signaling pathway in the presence of an antagonist (AID 1259383; calls by dose curve; note: top concentration of the series differs between compounds; nearly all actives have a fitted effect of over 15% in size)
Method in brief: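 In VM7Luc4E2 cells, 4,000 per well, compounds at 15 concentrations were co-incubated 22hr at 37C with 10.0nM final ICI-182,780. Luminescence from the stably transfected 4×ERE-luciferase reporter was recorded 30min after ONE-Glo addition.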

[15] = qHTS assay to identify small molecule agonists of the estrogen receptor alpha (ER-alpha) signaling pathway in the presence of an antagonist - cell viability counter screen (AID 1259386);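 note: series mostly up to about 92 µM; cells exposed to compounds for 22 h at 37 °C before the viability read; nearly all actives have a fitted effect of over 30% in size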
Method in brief: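 Fluorescent CellTiter-Fluor viability signal from VM7Luc4E2 cells, with the reagent added during the final hour of a 22hr compound exposure at 37C in the presence of 10.0nM ICI-182,780.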

[16] = target: Progesterone receptor (Homo sapiens) (UniProt P06401); test: qHTS assay to identify small molecule antagonists of the progesterone receptor (PR) signaling pathway (AID 1346795; active = well fitted inhibition curve with a large enough effect in the signal ratio in the repeat runs, not every such curve was filed as active; the % refers to the signal ratio; note: potency is the fitted concentration of half-maximal effect)
Method in brief: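 Inhibition of R5020-induced (1 nM final) beta-lactamase reporter signal in PR-UAS-bla HEK293T cells was scored by FRET fluorescence after overnight (16 hr) compound treatment.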

[17] = target: Thyrotropin-releasing hormone receptor (Homo sapiens) (UniProt P34981); test: qHTS assay to identify small molecule antagonists of the thyrotropin-releasing hormone receptor (TRHR) signaling pathway (AID 1346877; active = well fitted inhibition curve with a large enough effect in the repeat runs, not every such curve was filed as active; note: series mostly up to about 51 µM)
Method in brief: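 In this cell-based calcium flux format, HEK293 cells expressing TRHR received test compound for 5 min before the agonist TRH (1 nM final). Dye loading lasted 2 h at 37 °C.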

[18] = target: Androgen receptor (Homo sapiens) (UniProt P10275); test: qHTS assay to identify small molecule agonists of the androgen receptor (AR) signaling pathway in the presence of an antagonist (AID 1259381; calls by dose curve; note: nearly all actives have a fitted effect of over 15% in size)
Method in brief: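 Here, 15-concentration compound series were pin-transferred onto MDA-kb2 MMTV-luciferase cells already dosed with nilutamide (3.0uM final). After 16hr at 37C, ONE-Glo was added and luminescence read 30min later at room temperature.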

[19] = qHTS assay to identify small molecule antagonists of the sonic hedgehog signaling (Shh) pathway (AID 1259369; calls by dose curve; note: nearly all actives have a fitted effect of over 45% in size)
Method in brief: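 Screening used 3T3Gli1-Luc cells at 2,000 per well, compounds delivered in DMSO, and conditioned medium as agonist stimulus; plates incubated 24hr at 37 C and 5% CO2 before a 30min luciferase step.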

[20] = target: Estrogen receptor beta (Homo sapiens) (UniProt Q92731); test: qHTS assay to identify small molecule antagonists of the estrogen receptor beta (ER-beta) signaling pathway (AID 1259378; active = well fitted inhibition curve with a large enough effect in the signal ratio in the repeat runs, not every such curve was filed as active; the % refers to the signal ratio)
Method in brief: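 ER-beta-UAS-bla HEK293T cells in 2% charcoal-stripped FBS medium treated with compound plus 1nM final 17-beta-estradiol for 16 hr at 37C. Beta-lactamase reporter read by FRET substrate fluorescence after 2 hours at room temperature.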

Measured: Potency

Chain of Thyrotropin receptor (Homo sapiens) (P16473 whole entry, looked up): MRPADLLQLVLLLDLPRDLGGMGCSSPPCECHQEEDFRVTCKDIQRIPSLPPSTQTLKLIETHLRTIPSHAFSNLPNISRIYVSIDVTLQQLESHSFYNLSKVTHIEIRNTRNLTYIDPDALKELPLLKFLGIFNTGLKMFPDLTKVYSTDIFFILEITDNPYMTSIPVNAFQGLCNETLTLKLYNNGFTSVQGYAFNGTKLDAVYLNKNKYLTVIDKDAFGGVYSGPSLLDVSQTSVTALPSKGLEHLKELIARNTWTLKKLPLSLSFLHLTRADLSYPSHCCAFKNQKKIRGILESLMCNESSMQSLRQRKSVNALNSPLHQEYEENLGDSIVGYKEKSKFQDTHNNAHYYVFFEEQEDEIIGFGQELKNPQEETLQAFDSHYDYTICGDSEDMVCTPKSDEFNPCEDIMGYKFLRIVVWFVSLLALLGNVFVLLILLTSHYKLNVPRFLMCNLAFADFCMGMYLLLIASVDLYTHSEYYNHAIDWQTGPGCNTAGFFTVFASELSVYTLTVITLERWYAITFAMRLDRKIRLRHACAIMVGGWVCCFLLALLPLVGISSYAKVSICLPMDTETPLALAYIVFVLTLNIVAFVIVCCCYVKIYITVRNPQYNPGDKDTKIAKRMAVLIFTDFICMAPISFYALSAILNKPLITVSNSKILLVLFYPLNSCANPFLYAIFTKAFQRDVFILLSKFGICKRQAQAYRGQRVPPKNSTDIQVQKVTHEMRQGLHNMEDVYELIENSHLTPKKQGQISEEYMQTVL
Chain of Estrogen receptor beta (Homo sapiens) (Q92731 whole entry, looked up): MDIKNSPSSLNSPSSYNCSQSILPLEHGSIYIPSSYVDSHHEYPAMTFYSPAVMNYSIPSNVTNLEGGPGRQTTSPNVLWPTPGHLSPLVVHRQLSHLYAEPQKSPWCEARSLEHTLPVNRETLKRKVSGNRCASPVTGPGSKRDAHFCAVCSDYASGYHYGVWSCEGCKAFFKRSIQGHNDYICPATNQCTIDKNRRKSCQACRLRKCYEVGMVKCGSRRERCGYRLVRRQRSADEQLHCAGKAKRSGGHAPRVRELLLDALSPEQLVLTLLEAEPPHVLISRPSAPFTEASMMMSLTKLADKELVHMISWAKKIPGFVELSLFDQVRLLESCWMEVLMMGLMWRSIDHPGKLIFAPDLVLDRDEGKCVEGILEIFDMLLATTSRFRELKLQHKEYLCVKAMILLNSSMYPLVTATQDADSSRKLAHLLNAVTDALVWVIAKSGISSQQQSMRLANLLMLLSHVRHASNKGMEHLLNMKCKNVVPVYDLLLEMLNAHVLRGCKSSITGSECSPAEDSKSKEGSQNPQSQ
Chain of Progesterone receptor (Homo sapiens) (P06401 whole entry, looked up): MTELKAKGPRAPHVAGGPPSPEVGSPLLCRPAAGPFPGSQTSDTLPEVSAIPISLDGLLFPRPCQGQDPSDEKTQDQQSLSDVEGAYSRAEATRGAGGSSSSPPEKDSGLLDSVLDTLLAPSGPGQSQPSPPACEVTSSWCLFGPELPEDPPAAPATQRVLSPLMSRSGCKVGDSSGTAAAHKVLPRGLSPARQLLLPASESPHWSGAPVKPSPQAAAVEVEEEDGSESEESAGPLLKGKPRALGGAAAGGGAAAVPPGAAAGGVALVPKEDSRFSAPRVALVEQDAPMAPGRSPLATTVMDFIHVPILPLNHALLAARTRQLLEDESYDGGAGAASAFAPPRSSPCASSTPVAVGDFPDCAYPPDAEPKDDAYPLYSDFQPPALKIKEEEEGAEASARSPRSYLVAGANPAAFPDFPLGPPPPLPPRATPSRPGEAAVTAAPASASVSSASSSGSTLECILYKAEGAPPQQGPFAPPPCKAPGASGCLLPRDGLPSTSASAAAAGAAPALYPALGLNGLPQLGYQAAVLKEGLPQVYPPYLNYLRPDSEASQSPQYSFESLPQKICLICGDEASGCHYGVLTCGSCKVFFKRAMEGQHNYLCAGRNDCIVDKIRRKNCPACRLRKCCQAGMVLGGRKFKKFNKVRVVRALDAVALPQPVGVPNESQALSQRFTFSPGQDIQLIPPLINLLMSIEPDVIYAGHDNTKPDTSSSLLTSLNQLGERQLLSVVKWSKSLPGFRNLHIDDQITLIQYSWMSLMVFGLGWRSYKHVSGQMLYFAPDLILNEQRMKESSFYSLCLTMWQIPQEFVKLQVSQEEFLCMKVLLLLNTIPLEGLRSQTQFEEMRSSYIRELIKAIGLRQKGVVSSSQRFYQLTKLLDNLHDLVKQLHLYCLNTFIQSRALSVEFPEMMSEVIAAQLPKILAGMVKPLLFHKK
Chain of Androgen receptor (Homo sapiens) (P10275 whole entry, looked up): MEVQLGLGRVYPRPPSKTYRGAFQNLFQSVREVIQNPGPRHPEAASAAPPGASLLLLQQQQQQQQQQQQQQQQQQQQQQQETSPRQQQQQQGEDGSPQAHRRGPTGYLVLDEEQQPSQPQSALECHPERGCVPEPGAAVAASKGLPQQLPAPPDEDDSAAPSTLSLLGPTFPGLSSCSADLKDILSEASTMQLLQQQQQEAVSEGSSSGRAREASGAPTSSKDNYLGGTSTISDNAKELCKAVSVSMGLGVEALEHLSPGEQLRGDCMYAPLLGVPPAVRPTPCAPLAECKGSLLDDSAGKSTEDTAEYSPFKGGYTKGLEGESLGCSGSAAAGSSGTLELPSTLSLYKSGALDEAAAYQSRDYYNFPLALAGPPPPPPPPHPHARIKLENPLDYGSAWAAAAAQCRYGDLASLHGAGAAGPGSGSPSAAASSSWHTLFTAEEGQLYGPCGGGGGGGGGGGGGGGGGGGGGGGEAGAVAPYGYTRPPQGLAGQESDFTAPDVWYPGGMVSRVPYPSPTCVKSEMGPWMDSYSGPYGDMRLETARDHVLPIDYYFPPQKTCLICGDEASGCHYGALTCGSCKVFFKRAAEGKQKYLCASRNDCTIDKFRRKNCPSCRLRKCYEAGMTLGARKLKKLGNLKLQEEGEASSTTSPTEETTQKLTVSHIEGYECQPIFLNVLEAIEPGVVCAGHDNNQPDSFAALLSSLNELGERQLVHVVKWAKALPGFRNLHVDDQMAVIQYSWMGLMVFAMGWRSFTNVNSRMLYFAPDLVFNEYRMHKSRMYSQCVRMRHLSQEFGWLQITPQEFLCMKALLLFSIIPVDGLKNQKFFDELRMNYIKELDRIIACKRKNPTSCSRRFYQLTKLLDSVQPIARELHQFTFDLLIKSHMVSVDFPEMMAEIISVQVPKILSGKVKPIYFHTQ
Chain of Thyrotropin-releasing hormone receptor (Homo sapiens) (P34981 whole entry, looked up): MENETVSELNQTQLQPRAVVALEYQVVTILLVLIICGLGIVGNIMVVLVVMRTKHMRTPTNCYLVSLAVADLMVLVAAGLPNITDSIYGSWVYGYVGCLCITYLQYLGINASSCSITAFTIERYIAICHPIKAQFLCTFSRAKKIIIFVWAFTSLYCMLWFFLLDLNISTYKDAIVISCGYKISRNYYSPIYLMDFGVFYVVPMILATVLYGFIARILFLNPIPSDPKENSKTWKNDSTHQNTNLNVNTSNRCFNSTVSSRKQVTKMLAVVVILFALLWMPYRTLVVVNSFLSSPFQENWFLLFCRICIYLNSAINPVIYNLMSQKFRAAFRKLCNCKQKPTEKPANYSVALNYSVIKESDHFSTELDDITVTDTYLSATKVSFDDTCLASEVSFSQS
Chain of Estrogen receptor (Homo sapiens) (P03372 whole entry, looked up): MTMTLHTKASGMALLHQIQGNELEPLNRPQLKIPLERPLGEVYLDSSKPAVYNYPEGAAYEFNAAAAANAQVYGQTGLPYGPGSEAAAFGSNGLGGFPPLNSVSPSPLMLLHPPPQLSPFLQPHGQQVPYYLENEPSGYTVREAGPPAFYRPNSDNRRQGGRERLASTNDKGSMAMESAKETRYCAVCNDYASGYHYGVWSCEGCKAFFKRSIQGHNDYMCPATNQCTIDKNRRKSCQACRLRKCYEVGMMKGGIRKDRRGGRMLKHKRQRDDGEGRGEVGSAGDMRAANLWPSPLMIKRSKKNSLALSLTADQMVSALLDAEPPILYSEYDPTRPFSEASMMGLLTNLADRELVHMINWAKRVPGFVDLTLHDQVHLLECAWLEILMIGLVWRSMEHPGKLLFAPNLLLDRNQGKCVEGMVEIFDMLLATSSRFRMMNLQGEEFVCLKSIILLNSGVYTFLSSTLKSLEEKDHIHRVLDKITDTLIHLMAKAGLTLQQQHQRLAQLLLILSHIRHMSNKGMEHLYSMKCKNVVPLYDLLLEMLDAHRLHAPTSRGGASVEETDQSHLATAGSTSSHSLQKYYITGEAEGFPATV

CCCCC/C(=C\c1ccccc1)CO
not listed: [13] | [14] | [15] | [16] | [17] | [18] | [19] | [20]
inactive: all other assays above

CCCOc1ccc(S(=O)(=O)N2CCN(CC)CC2)cc1-c1nc2c(CC)n(Cc3ccccn3)nc2c(=O)[nH]1
inactive: [1] | [3] | [13] | [4] | [14] | [5] | [15] | [7] | [9] | [10] | [11]

CC1(C)C2=CCCC(C)(C)[C@]23CC[C@H]1C3
inactive: [1] | [3] | [5] | [6] | [15] | [16] | [10] | [11] | [12]

Cc1ccc(Nc2nccc(N(C)c3ccc4c(C)n(C)nc4c3)n2)cc1S(N)(=O)=O
inactive: [1] | [2] | [3] | [4] | [14] | [7] | [10] | [11] | [12] | [17]

O=C(OCCOCCO)c1ccccc1Nc1cccc(C(F)(F)F)c1
active: [16] 18.8 µM
not listed: [2] | [8] | [9] | [18] | [19] | [20]
inactive: all other assays above

CNC(=O)N(c1ccccc1)c1ccccc1
not listed: [2] | [7] | [19] | [20]
inactive: all other assays above

Cc1oc(C)c(C(=O)Nc2ccccc2)c1C
inactive: [1] | [4] | [15] | [7] | [8] | [9] | [12] | [17]

NC(=O)N(O)[C@@H]1C=C[C@H](Oc2cccc(Oc3ccc(F)cc3)c2)C1
inactive: [1] | [2] | [13] | [4] | [5] | [6] | [7] | [10] | [11] | [12]

CCCCC(=O)O[C@]1(C(=O)CO)[C@@H](C)C[C@H]2[C@@H]3CCC4=CC(=O)C=C[C@]4(C)[C@@]3(F)[C@@H](O)C[C@@]21C
active: [13] 15.4 µM | [7] 0.0019 µM
inactive: [1] | [3] | [5] | [15] | [16] | [9] | [10] | [11]

O=C(NCCCN1CCOCC1)c1ccc(Cl)cc1
not listed: [2] | [17] | [18] | [19] | [20]
inactive: all other assays above

COc1cc2c(N3CCN(C(=O)Nc4ccc(OC(C)C)cc4)CC3)ncnc2cc1OCCCN1CCCCC1
active: [13] 18.8 µM
not listed: [2] | [3] | [15] | [18] | [19] | [20]
inactive: all other assays above

OC(CCCN1CCCCC1)(c1ccccc1)c1ccccc1
not listed: [2] | [9] | [14] | [19] | [20]
inactive: all other assays above

CC(C)C(=O)O
not listed: [2] | [5] | [6] | [17] | [18] | [19] | [20]
inactive: all other assays above

C(=C\c1ccccc1)/CN1CCN(C(c2ccccc2)c2ccccc2)CC1
inactive: [1] | [2] | [3] | [5] | [10] | [11] | [12]

CCn1cc(C(=O)O)c(=O)c2cc(F)c(N3CCNCC3)nc21
not listed: [1] | [17] | [18]
inactive: all other assays above

CC(=O)CC(c1ccc([N+](=O)[O-])cc1)c1c(O)c2ccccc2oc1=O (stereo unspecified)
not listed: [2] | [6] | [17] | [18] | [19] | [20]
inactive: all other assays above

O=C(Nc1ccc([N+](=O)[O-])cc1)Nc1ccc([N+](=O)[O-])cc1
inactive: [1] | [2] | [4] | [5] | [15] | [7] | [16] | [10] | [11] | [12] | [17]

COCC(O)CO (stereo unspecified)
not listed: [2] | [14] | [15] | [18] | [19] | [20]
inactive: all other assays above

COc1ccc(C(=O)c2cccc(O)c2)c(OC)c1
inactive: [1] | [3] | [13] | [18] | [4] | [15] | [7] | [10] | [11] | [12] | [17]
